{
  "source": "PubChem BioAssay (EPA / NIEHS)",
  "note": "Several values for one entry are separate records, joined by “and”; a condition that tells them apart may be missing. Equal entries are not always repeated. Some compounds were tested as several samples or in several runs, with calls that do not always agree. Activity calls are given as the source filed them. How the source made its calls: active means hit-call score of the fitted dose curve at least 0.9, where 1 is the maximum; inactive means score below 0.9.",
  "data": [
    {"assay": "ATG_NRF2_ARE_CIS: Attagene CIS-FACTORIAL HepG2 Assay for human Nuclear Factor Erythroid 2 Related Factor 2 (NFR2) response to Antioxidant Response Elements (ARE) (AID 2282992)", "conditions": "HepG2 Attagene ARE/NRF2 reporter, transcription factor activity; actives raise or lower the signal", "protocol": "ATG_CIS is a cell-based, multiplexed-readout assay that uses HepG2, a human liver cell line, with measurements taken at 24 hours after chemical dosing in a 24-well plate.ATG_NRF2_ARE_CIS is one of 52 assay component(s) measured or calculated from the ATG_CIS assay. It is designed to make measurements of mRNA induction, a form of inducible reporter, as detected with fluorescence intensity signals by Reverse transcription polymerase chain reaction (RT-PCR) and Capillary electrophoresis technology.Data from the assay component ATG_NRF2_ARE_CIS was analyzed into 1 assay endpoint. This assay endpoint, ATG_NRF2_ARE_CIS, was analyzed with bidirectional fitting relative to DMSO as the negative control and baseline of activity. Using a type of inducible reporter, measures of mRNA for gain or loss-of-signal activity can be used to understand the reporter gene at the transcription factor-level as they relate to the gene NFE2L2. Furthermore, this assay endpoint can be referred to as a primary readout, because this assay has produced multiple assay endpoints where this one serves a reporter gene function. To generalize the intended target to other relatable targets, this assay endpoint is annotated to the dna binding intended target family, where the subfamily is basic leucine zipper.\nHuman liver HepG2 cells are transiently transfected with multiple reporter transcription units (MRTUs) in 6-well plates using FuGene 6 reagent (Roche; 3 ml FuGene/1 mg DNA). The MRTU constructs are regulated by a cis-regulating element (promoter). […] A major difference between the CIS and TRANS system is that in CIS activities of endogenous TFs are measured, whereas the TRANS assay evaluates changes in activities of exogenous, chimeric NR-Gal4 proteins. […] At the end of 24 hour incubation, total RNA was isolated using TriZol reagent (Invitrogen). The isolated RNA is then reverse-transcribed using oligo(dT) primer and Mo-MLV reverse transcriptase (Invitrogen) with DNAse I (Ambion) treatment for 30 min. The one-tenth of the produced cDNA was amplified by PCR using Taq DNA polymerase (Invitrogen) and two reporter sequence-specific primers. The PCR products were fluorescently labeled by primer extension with 6-arboxyfluorescein (6-FAM) 5'-labeled reporter sequence-specific primer (2 min at 95 C, 20 s at 68 C and 10 min at 72 C) and these products were digested with 5U of HpaI (New England Biolabs) for 2h at 37 C. The fragments were purified using Qiaquick PCR columns (Qiagen), analyzed on an ABI 3130xL genetic analyzer (Applied Biosystems) with peak positions identified by using a set of X-rhodamine (ROX)-labeled MapMarker1000 molecular weight standards (BioVentures). The raw capillary electrophoresis data was processed using Attagraph software (Attagene).", "values": [
      {"smiles": "CCCCCCCCCCCC(=O)NCCCN(C)C", "outcome": "inactive"},
      {"smiles": "CC(O)COc1ccccc1", "note": "(stereo not given)", "outcome": "inactive"},
      {"smiles": "CCCCCC(C)OC(=O)COc1ccc(Cl)c2cccnc12", "note": "(stereo not given)", "AC50": "42.4 µM (active)"},
      {"smiles": "NC(=NCCCCCCN=C(N)/N=C(\\N)Nc1ccc(Cl)cc1)/N=C(\\N)Nc1ccc(Cl)cc1", "outcome": "inactive", "AC50": "2.26 µM (active)"},
      {"smiles": "CNNCc1ccc(C(=O)NC(C)C)cc1", "outcome": "inactive"},
      {"smiles": "FC(F)(F)C(F)(F)C(F)(F)Br", "outcome": "inactive"},
      {"smiles": "Cc1ccccc1OCC(=O)O", "outcome": "inactive"},
      {"smiles": "CN(CCO)S(=O)(=O)C(F)(F)C(F)(F)C(F)(F)C(F)(F)C(F)(F)C(F)(F)C(F)(F)C(F)(F)F", "outcome": "inactive"},
      {"smiles": "Nc1ccc(O)c(C(=O)O)c1", "outcome": "inactive"},
      {"smiles": "Cc1cc(C(=C2C=CC(=Nc3ccc(S(=O)(=O)O)cc3)C=C2)c2ccc(Nc3ccc(S(=O)(=O)O)cc3)cc2)cc(S(=O)(=O)O)c1N", "outcome": "inactive"},
      {"smiles": "CC1CCC(CO)CC1", "note": "(stereo not given)", "outcome": "inactive"},
      {"smiles": "C=Cc1ccc(O)c(OC)c1", "AC50": "6.89 µM (active)"},
      {"smiles": "O=S(=O)(O)C(F)(F)C(F)(F)C(F)(F)C(F)(F)C(F)(F)C(F)(F)C(F)(F)C(F)(F)C(F)(F)C(F)(F)F", "AC50": "47.3 µM (active) and 25.4 µM (active)"},
      {"smiles": "Oc1c(Cl)cc(Cl)cc1Sc1cc(Cl)cc(Cl)c1O", "AC50": "3 µM (active)"},
      {"smiles": "CCCCCCCCCC=CCC1CC(=O)OC1=O", "note": "(stereo not given)", "outcome": "inactive"},
      {"smiles": "Oc1ccc(Cc2ccccc2O)cc1", "AC50": "81 µM (active)"},
      {"smiles": "Cn1sccc1=O", "AC50": "161 µM (active)"},
      {"smiles": "FCOC(C(F)(F)F)C(F)(F)F", "outcome": "inactive"},
      {"smiles": "Cc1ccc(C)c(S(=O)(=O)O)c1", "outcome": "inactive"},
      {"smiles": "C=CC(C)(CCC=C(C)C)OC(C)=O", "note": "(stereo not given)", "outcome": "inactive"},
      {"smiles": "CCCCCc1ccc(O)cc1", "AC50": "17.6 µM (active)"},
      {"smiles": "CCCCC(CC)C(=O)OCCOCCOCCOCCOC(=O)C(CC)CCCC", "note": "(stereo not given)", "AC50": "100 µM (active)"},
      {"smiles": "C/C=C/C(=O)C1=C(C)CCCC1(C)C", "AC50": "3.93 µM (active)"},
      {"smiles": "O=C(O)c1cccc(C(=O)O)n1", "outcome": "inactive"},
      {"smiles": "O=C(O)CCC(F)(F)C(F)(F)C(F)(F)C(F)(F)C(F)(F)C(F)(F)F", "AC50": "68.4 µM (active)"},
      {"smiles": "NS(=O)(=O)O", "outcome": "inactive"},
      {"smiles": "CCCCC(CC)C(=O)O", "note": "(stereo not given)", "outcome": "inactive"},
      {"smiles": "CCCCCCCCCCCC[N+](C)(C)Cc1ccccc1", "AC50": "9.38 µM (active)", "outcome": "inactive"},
      {"smiles": "COc1ccc(C#N)cc1", "outcome": "inactive"},
      {"smiles": "Cc1cncc(C)c1", "outcome": "inactive"},
      {"smiles": "CC(C)C=O", "outcome": "inactive", "AC50": "64.6 µM (active)"},
      {"smiles": "O=P(O)(O)CCC(F)(F)C(F)(F)C(F)(F)C(F)(F)C(F)(F)C(F)(F)F", "outcome": "inactive"},
      {"smiles": "FC(F)(F)C1(F)C(F)(F)C(F)(F)C(F)(F)C1(F)F", "outcome": "inactive"},
      {"smiles": "Cc1ccc(N=Nc2c(O)ccc3ccccc23)c(C)c1", "AC50": "1.86 µM (active)"},
      {"smiles": "CCOC=O", "outcome": "inactive"},
      {"smiles": "CCOC(=O)CN[C@@H](C(=O)N1CC[C@H]1C(=O)NCc1ccc(/C(N)=N/O)cc1)C1CCCCC1", "outcome": "inactive"},
      {"smiles": "OCC(F)(F)C(F)(F)C(F)(F)C(F)(F)C(F)(F)C(F)(F)C(F)(F)C(F)(F)C(F)(F)C(F)(F)C(F)(F)F", "AC50": "55.4 µM (active)"}
    ]}
  ]
}
